Laboratory results published in PubChem BioAssay (NCI).
The panel holds about 83,000 compounds, 20% with a hit somewhere; the sample as a whole holds those more often.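 96-well plates, one dose, 48 hours. Percent growth reported; active if below 10.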 Values without a mark were called inactive. Activity calls are given as the source filed them.

The compounds below were run on BT-549 breast (assay: NCI-60 one-dose screen, 48 h (100 = growth as untreated, 0 = no growth, -100 = all killed)). Details: 10 µM unless noted.
Protocol: Growth inhibition of the BT-549 human tumor cell line is measured as a screen for anti-cancer activity. Cells are grown in 96 well plates and exposed to the test compound for 48 hours. Compounds are tested at a single concentration, which is 10^-5 M for most compounds. The reported endpoint is percent growth (GI% or GIPRCNT), where numbers from 0 - 100% represent growth inhibition, and numbers from -100% - 0 represent cell death. For example, a value of 40 represents 60% growth inhibition. A value of 0 means no net growth occurred over the course of the experiment. A value of -40 indicates 40% of cells at the beginning of the experiment died by the end of the experiment. A value of -100 means all cells are dead at the end of the experiment.
NCI-60 Human Tumor Cell Lines Screen was performed using the standard one-dose NCI protocol, which is described in more detail at https://dtp.cancer.gov/discovery_development/nci-60/default.htm.
Compounds with GIPRCNT values below 10 were considered active. Activity score was based on GIPRCNT using the following formula: […]
Score is 0 for GIPRCNT values of 100 or above, 50 for GIPRCNT values of 0, and 100 for GIPRCNT values of -100.
Work on `CCN1CCN(Cc2ccc(NC(=O)Nc3nc(-c4cc(OC)c(OC)c(OC)c4)cs3)cc2C(F)(F)F)CC1` yielded a growth of 45.3%. With `COc1cc(NC2CCC(=O)N2c2ccc(Cl)cc2Cl)cc(OC)c1OC` (stereo not given) the growth was 109%. In the case of `COc1cnc2c(c1)C(=O)c1c-2n(CCCN2CCC(N)CC2)c(=O)c2cc([N+](=O)[O-])ccc12`, the growth was 76.7%. Work on `CC[C@H](Nc1ncnc2nc[nH]c12)c1nc2cccc(F)c2c(=O)n1-c1ccccc1` yielded a growth of 40.2%. `CCn1cc(-c2ccnc3[nH]c(-c4cccc(CN(C)C)c4)cc23)c(-c2ccc(NC(=O)N(C)C)cc2)n1` was tested, and the growth was 14.1%. With `C=CC(=O)N1CCC[C@@H](n2nc(-c3ccc(Oc4ccccc4)cc3)c3c(N)ncnc32)C1` the growth was 34.6%. `CCc1nc2cc(/C=C/C(=O)NO)ccc2c(=O)n1CCc1ccc(OC)cc1` showed a growth of 55.1%. `CCc1cnn2c(NCc3ccc[n+]([O-])c3)cc(N3CCCC[C@H]3CCO)nc12` was tested, and the growth was -15.7% (active). `Cc1cc2c(-c3nc4ccccn4c3Nc3cccc4ccccc34)c(O)c(O)cc2c(O)c1-c1c(C)cc2c(-c3nc4ccccn4c3Nc3cccc4ccccc34)c(O)c(O)cc2c1O` gave a growth of 27.9%. Work on `CNC(=O)c1cc(Oc2cccc3nc(Nc4ccc(Oc5ccccc5)cc4)ccc23)ccn1` yielded a growth of 57.2%. `CN1CCC(CNc2ccc3ncc(-c4cccc(OC(F)(F)F)c4)n3n2)CC1` was tested, and the growth was -0.185% (active). `CCC1(/C=N/NC(N)=S)NC(=O)NC1=O` (stereo not given) showed a growth of 103%. In the case of `CC(=O)Oc1ccccc1C(=O)N=C1[Se]CCN1C(=O)c1ccccc1OC(C)=O`, the growth was -94.3% (active). `Cn1cc(-c2ccc(F)c(C(F)(F)F)c2)nc1C1CCN(c2ncnc3[nH]ncc23)CC1` was tested, and the growth was 43.1%. For `C/C(=N\NC(=O)Cn1c(-c2ccc(S(C)(=O)=O)cc2)nc2ccccc21)c1ccc(Cl)cc1`, the growth was 85%. For `CC#CC(=O)N1CCC[C@H]1c1nc(-c2ccc(C(=O)Nc3ccccn3)cc2)c2c(N)nccn12`, the growth was 84.5%. Work on `CC(C)=CCc1cc2c(cc1O)C1=C(C(=O)C3=C(NCCS3(=O)=O)C1=O)C(C=C(C)C)O2` (stereo not given) yielded a growth of 40.3%. For `COc1cc2c(cc1OCCCCCCN1CCN(c3ncnc4ccccc34)CC1)N=CC1CCCN1C2=O` (stereo not given), the growth was -40.8% (active). Compound `C=CCC(=O)N[C@H](/C=C/C(=O)O)Cc1ccc(-c2cc(Cl)cc(Cl)c2)cc1` has a growth of 92%. For `Cc1cc(N2CCCC2)nc(N(CCCNc2ccnc3cc(Cl)ccc23)Cc2ccc3c(c2)OCO3)n1`, the growth was -14.1% (active). Compound `COc1ccc(Cc2cc(-c3ccccc3C)n[nH]c2=O)cc1` has a growth of 132%. `CN[C@@H]1C[C@H]2O[C@@](C)([C@@H]1OC)n1c3ccccc3c3c4c(c5c6ccccc6n2c5c31)C(=O)N[C@H]4O` was tested, and the growth was -88.5% (active). In the case of `COc1ccc(-c2ccc3c(N4CCOC[C@@H]4C)nc(N4CCOC[C@@H]4C)nc3n2)cc1CO`, the growth was -6.65% (active). `Cc1cc(C(=O)NOCCO)c(Nc2ccc(I)cc2F)n(C)c1=O` was tested, and the growth was 85.7%. For `Cc1c(NC(=O)OC[C@@H]2COCCN2)cn2ncnc(Nc3ccc4c(cnn4Cc4cccc(F)c4)c3)c12`, the growth was 0.365% (active). `C=C1C[C@H](O)[C@H](Br)C(C)(C)[C@@]12CCC(C)=C(Cl)C2` was tested, and the growth was 26.4%. With `Cc1ccc(N=C2CSc3nnc(-c4csc5c4CCCC5)n3N2)cc1` the growth was 31.3%. In the case of `C[C@@H](NC(=O)c1ncnc(N)c1Cl)c1ncc(C(=O)Nc2cc(C(F)(F)F)c(Cl)cn2)s1`, the growth was 110%. With `Cc1cccc(NC(=O)[C@@H]2c3ccccc3C(=O)N(c3ccc(Cl)cc3)[C@H]2c2ccc(Cl)cc2)n1` the growth was 63.3%. In the case of `CC(C)OP(=O)(CCC(=O)c1c[nH]c2ccccc12)OC(C)C`, the growth was 117%. With `COc1ccc(OC)c(NC2=C(SCCc3ccccc3)C(=O)c3ccccc3C2=O)c1` the growth was 79.5%. In the case of `COc1ncc(-c2ccc3nccc(-c4ccnnc4)c3c2)cc1NS(=O)(=O)c1ccc(F)cc1F`, the growth was -31.7% (active). Compound `COc1ccc(Cl)c(Nc2nc3ccccc3nc2NS(=O)(=O)c2cccc(NC(=O)C(C)(C)N)c2)c1` has a growth of 28%. For `CC(C)=CCc1cc2c(cc1O)C1=C(C(=O)C3=C(C1=O)S(=O)(=O)CCN3)C(C=C(C)C)O2` (stereo not given), the growth was -73.6% (active). `COc1cc2cc(NCc3ccc(Cl)cc3)nc(C)c2cc1OC` showed a growth of 30.8%. For `O=C1C=CC2(NN=C(c3ccccc3)N2c2ccc(Cl)cc2)c2cccc(O)c21` (stereo not given), the growth was 33.5%. With `CNC(=O)c1cc(Oc2cccc3nc(Nc4ccc(Cl)c(F)c4)ccc23)ccn1` the growth was 63.8%. With `CCCNC(=O)c1cn2ncnc(Nc3cc(C(=O)NC4CC4)ccc3C)c2c1C` the growth was 103%. `NN1C(=O)CSC1=S` gave a growth of 93.5%. With `Oc1ccc(/C=N/Nc2nnc(N/N=C/c3ccc(O)cc3O)c3ccccc23)c(O)c1` the growth was -23.6% (active).
